Reference: PubChem BioAssay (NCI)
This is part of a sample that, as a whole, favours compounds with a hit. Of some 79,000 tested, about 15% had one in any assay. Cut-off read from the data, not from the text of the source: active = growth inhibition above about 70%; inactive = the rest.

Legend:
[1] = NCI Yeast Anticancer Drug Screen. Data for the rad50 strain (AID 155);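 note: 0% = growth of vehicle-only cultures of the same strain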; details: S. cerevisiae rad50 strain growth inhibition; at 50.0 µM; hits give high values
Summary of the method: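 DNA repair mutant yeast, compound exposure, growth read-out; inhibition is taken relative to vehicle.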

[2] = NCI Yeast Anticancer Drug Screen. Data for the mec2-1 strain (AID 157); details: S. cerevisiae mec2-1 strain, at 50.0 µM, hits give high values
Summary of the method: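 Mutant yeast (mec2-1) grown with compound; growth inhibition relative to vehicle control reported.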

[3] = NCI Yeast Anticancer Drug Screen. Data for the sgs1 mgt1 strain (AID 161);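 note: 0% = growth of cultures given vehicle only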; details: S. cerevisiae sgs1 mgt1 strain, at 50.0 µM, hits give high values
Summary of the method: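 Growth of a repair-deficient yeast mutant was monitored after compound treatment and expressed as inhibition relative to vehicle-treated cultures.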

[4] = NCI Yeast Anticancer Drug Screen. Data for the cln2 rad14 strain (AID 165);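 note: 0% = growth equal to vehicle treated cultures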; details: S. cerevisiae cln2 rad14 strain, at 50.0 µM, hits give high values
Summary of the method: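 Readout is yeast growth inhibition versus vehicle-treated controls, using a strain with cln2 and rad14 alterations exposed to compound.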

[5] = NCI Yeast Anticancer Drug Screen. Data for the bub3 strain (AID 167); details: S. cerevisiae bub3 mutant strain, at 50.0 µM, hits give high values
Summary of the method: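 In this screen, a yeast mutant lacking normal mitotic checkpoint function is challenged with compound. Relative growth versus vehicle gives the inhibition value.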

[6] = NCI Yeast Anticancer Drug Screen. Data for the mlh1 rad18 strain (AID 175); details: S. cerevisiae mlh1 rad18 strain growth inhibition; at 50.0 µM; hits give high values
Summary of the method: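 Genetically defined yeast (DNA repair-deficient) exposed to compounds; growth inhibition determined relative to vehicle.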

Measured: growth inhibition

CCCN1C(=O)CC(NC(C)=O)C1=O (configuration not stated)
inactive: [1] -2.85% | [2] 6.45% | [3] 8.1% | [4] -17.9% | [5] -5.85% | [6] 9.65%

CC(=O)c1ccccc1NCC(=O)Nn1cnc2ccc(S(=O)(=O)Nc3ccccc3C(C)=O)cc2c1=O
inactive: [1] 7.25% | [2] -21.3% | [3] 12.9% | [4] 18.6% | [5] 11.5% | [6] 7.6%

CCCC1CCN(c2ccc([N+](=O)[O-])cc2[N+](=O)[O-])CC1
inactive: [1] 1.75% | [2] -4.75% | [3] 9.65% | [4] -19.2% | [5] 38.2% | [6] -1.15%

Cc1ccc2c(CC(=O)O)cc(=O)oc2c1
inactive: [1] 7.35% | [2] -6.35% | [3] -7.95% | [4] 0.9% | [5] -0.3% | [6] -9.35%

COc1cc(C(=O)n2ncc(C(C)=O)c2C)cc(OC)c1OC
inactive: [1] -3.75% | [2] -17.5% | [3] 12.9% | [4] 10.9% | [5] 0.3% | [6] 8.45%

CCOC(=O)c1[nH]c(C)cc1C
inactive: [1] 2.95% | [2] -15.9% | [3] -7.55% | [4] -18.2% | [5] -22.4% | [6] -0.9%

N#C[C@H]1CC2C=CC1C2 (some centres not stated)
inactive: [1] 12.2% | [2] -20% | [3] 0.7% | [4] 8.2% | [5] 0.8% | [6] 15.7%

COc1ccc(COc2ccc([N+](=O)[O-])cc2)cc1
inactive: [1] -12.2% | [2] 5% | [3] -4.45% | [4] -9% | [5] -13.9% | [6] -2.25%

CCN(CC)CN1C(=O)C2C3C=CC(C2C1=O)C1C2C(=O)N(CN(CC)CC)C(=O)C2C31 (configuration not stated)
inactive: [1] 2.8% | [2] -25.6% | [3] -27.6% | [4] -9.15% | [5] -47.5% | [6] -45.9%

c1ccc2c(c1)Oc1ccccc1S2
inactive: [1] -14.2% | [2] -2.9% | [3] -0.15% | [4] 3.85% | [5] 7.35% | [6] -0.3%

CC1=CC(C)(C)N=C2SC(=O)c3nc4ccccc4c(=O)n3N12
inactive: [1] 10.7% | [2] 2.35% | [3] 13.8% | [4] -11.3% | [5] 15.1% | [6] 16.6%

O=[N+]([O-])c1cccc(N=Cc2ccc(Cl)cc2)c1
inactive: [1] -29.9% | [2] -17.8% | [3] -62.5% | [4] -0.7% | [5] -0.05% | [6] -11.1%

O=C(CCCc1ccccc1)NO
inactive: [1] 14.7% | [2] 33.6% | [3] 17.5% | [4] 3.35% | [5] 10.8% | [6] 13.6%

CC(=O)CCc1ccccc1
inactive: [1] 5.6% | [2] -7.8% | [3] -0.9% | [4] -23% | [5] -1.75% | [6] 1.9%

CCN(CC)CN(CC)CC
inactive: [1] 13.7% | [2] -9.2% | [3] 7.6% | [4] 21.4% | [5] 10.9% | [6] 9.25%

CC(=O)OCC1Cn2c(c(-c3ccccc3)c(=O)[nH]c2=S)O1 (configuration not stated)
inactive: [1] -9.15% | [2] 14.5% | [3] 5.95% | [4] -1.95% | [5] -6.35% | [6] 8.25%

O=C1CSc2nc3c(I)cc(I)cc3c(=O)n21
inactive: [1] 2.65% | [2] 6.2% | [3] -0.75% | [4] -25.1% | [5] -7.3% | [6] -0.6%

CSc1ccc(C(N)=O)cn1
inactive: [1] -1.2% | [2] -12.2% | [3] -7.05% | [4] -36% | [5] -22.1% | [6] 1.15%

c1ccc(-c2cc(-c3ccccc3)c3ccc4c(-c5ccccc5)cc(-c5ccccc5)c5ccc2c3c54)cc1
inactive: [1] -43% | [2] -17.4% | [3] -14.3% | [4] 11.6% | [5] -18.9% | [6] -26.2%

CC(C)C(Br)C(=O)N1CCOCC1 (configuration not stated)
inactive: [1] -0.4% | [2] -17.9% | [3] -5.2% | [4] -20.6% | [5] -9.6% | [6] -5.15%

COc1ccc(C(=O)c2ccccc2C(=O)c2ccc(OC)cc2)cc1
inactive: [1] -22.1% | [2] 16.1% | [3] -1.4% | [4] -37.8% | [5] -7.7% | [6] 6.95%

CC(CC#N)=C(c1ccccc1)c1ccccc1
inactive: [1] 17.4% | [2] 18.9% | [3] 14% | [4] 16% | [5] -12.8% | [6] -5.05%

CN(C)CCCNC(=O)Nc1ccc(Cl)cc1
inactive: [1] 8.15% | [2] 8.15% | [3] 0.15% | [4] 11.8% | [5] -0.35% | [6] 12.8%

CC(=O)Oc1ccccc1Cl
inactive: [1] 18.1% | [2] 31.5% | [3] 25.9% | [4] 13.3% | [5] 19.1% | [6] 16.8%

Cc1ccc(S(=O)(=O)N2CN(S(=O)(=O)c3ccc(C)cc3)CN(S(=O)(=O)c3ccc(C)cc3)C2)cc1
inactive: [1] -29.4% | [2] -32.2% | [3] -22.8% | [4] -6.9% | [5] -40.3% | [6] -24.8%

CC1(C)O[C@H]2[C@H](O)C[C@](O)(CO)C[C@H]2O1
inactive: [1] 1.3% | [2] 3.85% | [3] -0.65% | [4] -27.6% | [5] -9.25% | [6] 1.25%

C=C(C)CN(Cc1ccccc1)C1CCCCCCC1
inactive: [1] -7.55% | [2] -11.3% | [3] -14.8% | [4] -5.75% | [5] 1.35% | [6] -17.6%

N#CC(C#N)=C1CCNCC1
inactive: [1] -12.8% | [2] -5.5% | [3] -6.3% | [4] -8.35% | [5] 3.65% | [6] 0.9%

CCc1cccc(C)c1NC(=S)NC(=O)c1ccccc1C(=O)NC(=S)Nc1c(C)cccc1CC
inactive: [1] 12.3% | [2] 7.7% | [3] 0.95% | [4] 20.9% | [5] 11.8% | [6] 20.4%

Cc1onc(-c2ccccc2Cl)c1C(=O)NCC(=O)O
inactive: [1] -5.55% | [2] 2.6% | [3] -3.5% | [4] 3.5% | [5] 12.7% | [6] -0.15%

C#CC(OC(C)=O)C1OC(n2cnc3c(Cl)nc(Cl)nc32)C(OC(C)=O)C1OC(C)=O (configuration not stated)
inactive: [1] 37.5% | [2] 2.45% | [3] 21.2% | [4] 17.9% | [5] 10.8% | [6] 24.4%

CCNCCCCNCC
inactive: [1] 4.25% | [2] -14.9% | [3] -18.6% | [4] 8.1% | [5] -3.85% | [6] 2.3%

C=CCn1c(=O)n(CC=C)c(=O)n(CC=C)c1=O
inactive: [1] 7.4% | [2] 14.3% | [3] -5.35% | [4] -26.6% | [5] -10.3% | [6] -10.8%

COC(=O)C(Cc1cc(OC)c(OC)c(OC)c1)(NC(=O)c1ccccc1)P(=O)(OC)OC (configuration not stated)
inactive: [1] -14.2% | [2] -1.75% | [3] -38.4% | [4] -51.6% | [5] 1.05% | [6] -9.7%

CC(C)=CCC[C@@H](C)C1[C@@H](OC2OC(CO)C(O)C(O)C2O)CC2(C)[C@@H]3CC(=O)C4C(C)(C)[C@@H](OC5OC(CO)C(O)C(O)C5O)CC[C@@]45C[C@@]35CC[C@]12C (some centres not stated)
inactive: [1] -17.4% | [2] -40% | [3] -27.1% | [4] -3.15% | [5] -20.8% | [6] -25.4%

O=C1CC(=O)N2C=CC=CC2N1 (configuration not stated)
inactive: [1] -14.8% | [2] -21.6% | [3] -23.1% | [4] -4.7% | [5] -16.7% | [6] -13.5%

CC(=O)Nc1cc(C)c(C)cc1[N+](=O)[O-]
inactive: [1] -2.5% | [2] -16.6% | [3] -9.45% | [4] 3.3% | [5] -27.1% | [6] -11.7%
